This note sets out measurements from paper PMC7862700, “An all-to-all approach to the identification of sequence-specific readers for epigenetic DNA modifications on cytosine”.

What all share (assay): DAPPL (digital affinity profiling via proximity ligation, sequencing); 10 mM Tris-HCl pH 7.5, 50 mM NaCl, 1 mM DTT, 4% glycerol, room temperature, 30 min; GST-TFs on glutathione beads, 16-mer random dsDNA library, 0.1% formaldehyde crosslink after washing; high values mean tight binding
The target in one experiment is T1, ELK1 (Homo sapiens, UniProt P19419 1-428).
T1 sequence: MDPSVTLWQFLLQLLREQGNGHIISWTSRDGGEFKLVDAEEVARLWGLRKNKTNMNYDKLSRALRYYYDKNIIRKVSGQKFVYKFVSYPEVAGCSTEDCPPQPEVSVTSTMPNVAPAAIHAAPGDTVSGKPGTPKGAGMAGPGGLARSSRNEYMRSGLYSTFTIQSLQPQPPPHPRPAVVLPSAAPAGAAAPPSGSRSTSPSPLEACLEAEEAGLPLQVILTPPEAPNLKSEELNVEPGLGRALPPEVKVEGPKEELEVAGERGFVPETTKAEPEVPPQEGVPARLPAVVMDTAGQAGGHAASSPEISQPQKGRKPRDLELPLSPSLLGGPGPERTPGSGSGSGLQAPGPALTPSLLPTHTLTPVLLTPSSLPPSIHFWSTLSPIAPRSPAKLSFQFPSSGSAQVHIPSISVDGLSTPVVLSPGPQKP
To be noted: protein: recombinant; tags: N-terminal GST; dsDNA, one strand shown. In a few lines: (§1)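 Human transcription factors were made in yeast as GST fusions, captured on glutathione beads and barcoded with DNA. With a tag-only sample included, the pool was incubated with 200 nmole of a random double-stranded 16-mer DNA library in Tris/NaCl/DTT/glycerol buffer at room temperature for 30 min, then crosslinked with 0.1% formaldehyde after washing, ligated by proximity, amplified and sequenced. For binding signal, each hexamer's read frequency for a factor is divided by its frequency for the tag-only sample.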

The next experiment deals with ELF1 (Homo sapiens, UniProt P32519 1-619). To be noted: protein: recombinant; tags: N-terminal GST; dsDNA, one strand shown. In a few lines:
as §1

The target in the next experiment is SPI1 (Homo sapiens, UniProt P17947 1-270). Conditions: protein: recombinant; tags: N-terminal GST; dsDNA, one strand shown. In a few lines:
as §1

Another experiment has as its target SPIB (Homo sapiens, UniProt Q01892 1-262). To be noted: protein: recombinant; tags: N-terminal GST; dsDNA, one strand shown. In a few lines: as §1
The next experiment deals with HSF1 (Homo sapiens, UniProt Q00613 1-529). To be noted: protein: recombinant; tags: N-terminal GST; chain copies: 3; dsDNA, one strand shown. The essentials:
as §1

For a further experiment, the target named is T2, SPIC (Homo sapiens, UniProt Q8N5J4 1-248).
T2 sequence: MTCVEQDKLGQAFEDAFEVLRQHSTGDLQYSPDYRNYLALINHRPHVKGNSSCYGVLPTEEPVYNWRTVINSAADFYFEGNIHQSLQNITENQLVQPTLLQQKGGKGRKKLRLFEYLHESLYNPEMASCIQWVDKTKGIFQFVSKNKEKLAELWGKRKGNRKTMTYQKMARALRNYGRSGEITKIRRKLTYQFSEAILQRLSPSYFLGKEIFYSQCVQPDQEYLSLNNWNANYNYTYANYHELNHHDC
Conditions: protein: recombinant; tags: N-terminal GST; dsDNA, one strand shown. The essentials: as §1

In the next experiment the target is T3, ELK4 (Homo sapiens, UniProt P28324-2 1-405).
T3 sequence: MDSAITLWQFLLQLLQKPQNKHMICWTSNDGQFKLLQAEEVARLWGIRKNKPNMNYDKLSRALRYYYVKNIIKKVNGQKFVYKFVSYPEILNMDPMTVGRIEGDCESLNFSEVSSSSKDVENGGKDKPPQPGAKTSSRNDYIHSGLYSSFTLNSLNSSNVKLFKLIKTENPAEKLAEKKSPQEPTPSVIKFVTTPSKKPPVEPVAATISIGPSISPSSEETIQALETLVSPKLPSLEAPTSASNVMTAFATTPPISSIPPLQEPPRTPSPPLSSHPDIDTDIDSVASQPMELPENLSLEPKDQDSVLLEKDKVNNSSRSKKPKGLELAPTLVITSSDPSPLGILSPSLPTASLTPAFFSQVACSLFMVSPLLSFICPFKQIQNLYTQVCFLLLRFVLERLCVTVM
To be noted: protein: recombinant; tags: N-terminal GST; dsDNA, one strand shown. The essentials: as §1

The next experiment deals with T4, ELF3 (Homo sapiens, UniProt P78545 1-371).
T4 sequence: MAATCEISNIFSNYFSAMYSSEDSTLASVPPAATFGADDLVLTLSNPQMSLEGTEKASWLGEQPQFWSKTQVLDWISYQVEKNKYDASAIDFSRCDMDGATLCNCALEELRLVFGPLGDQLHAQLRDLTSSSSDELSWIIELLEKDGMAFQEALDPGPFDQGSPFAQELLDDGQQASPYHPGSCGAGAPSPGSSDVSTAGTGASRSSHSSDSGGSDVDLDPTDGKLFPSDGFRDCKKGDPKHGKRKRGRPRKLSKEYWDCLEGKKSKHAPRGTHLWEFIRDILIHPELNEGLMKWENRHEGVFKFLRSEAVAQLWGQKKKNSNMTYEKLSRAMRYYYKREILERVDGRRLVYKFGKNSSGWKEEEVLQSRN
To be noted: protein: recombinant; tags: N-terminal GST; dsDNA, one strand shown. The essentials:
as §1

The target in another experiment is ETV1 (Homo sapiens, UniProt P50549 1-477). Conditions: protein: recombinant; tags: N-terminal GST; dsDNA, one strand shown. The essentials: as §1
A further experiment concerns the target T5, ERF (Homo sapiens, UniProt P50548 1-548).
T5 sequence: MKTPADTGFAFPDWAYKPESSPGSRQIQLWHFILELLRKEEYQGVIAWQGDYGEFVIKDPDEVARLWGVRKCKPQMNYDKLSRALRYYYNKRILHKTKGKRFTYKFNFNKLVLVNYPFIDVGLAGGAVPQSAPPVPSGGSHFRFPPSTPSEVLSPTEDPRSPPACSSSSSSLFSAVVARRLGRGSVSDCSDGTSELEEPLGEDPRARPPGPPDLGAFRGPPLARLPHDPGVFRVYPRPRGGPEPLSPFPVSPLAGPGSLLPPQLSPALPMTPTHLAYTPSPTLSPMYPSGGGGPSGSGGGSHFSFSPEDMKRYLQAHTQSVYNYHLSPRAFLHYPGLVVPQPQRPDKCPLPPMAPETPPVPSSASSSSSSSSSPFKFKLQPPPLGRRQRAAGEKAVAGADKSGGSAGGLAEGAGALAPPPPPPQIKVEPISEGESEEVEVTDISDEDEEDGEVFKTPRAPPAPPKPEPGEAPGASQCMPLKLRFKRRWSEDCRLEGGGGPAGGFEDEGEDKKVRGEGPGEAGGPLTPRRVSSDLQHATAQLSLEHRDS
Conditions: protein: recombinant; tags: N-terminal GST; dsDNA, one strand shown. In a few lines:
as §1

The next experiment addresses T6, ETS2 (Homo sapiens, UniProt P15036 1-469).
T6 sequence: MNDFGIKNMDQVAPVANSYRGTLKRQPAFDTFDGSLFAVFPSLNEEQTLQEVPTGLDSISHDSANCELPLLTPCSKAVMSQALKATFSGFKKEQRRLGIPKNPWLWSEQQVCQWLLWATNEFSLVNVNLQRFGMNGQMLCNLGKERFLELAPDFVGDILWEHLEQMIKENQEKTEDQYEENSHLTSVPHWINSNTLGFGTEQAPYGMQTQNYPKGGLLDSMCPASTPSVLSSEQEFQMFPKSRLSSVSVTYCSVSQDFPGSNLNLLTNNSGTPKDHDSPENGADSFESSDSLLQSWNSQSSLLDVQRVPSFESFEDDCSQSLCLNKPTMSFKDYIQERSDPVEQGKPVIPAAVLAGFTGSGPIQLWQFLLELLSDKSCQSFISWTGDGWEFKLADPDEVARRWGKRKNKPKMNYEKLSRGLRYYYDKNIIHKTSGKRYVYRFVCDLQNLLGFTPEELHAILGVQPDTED
Conditions: protein: recombinant; tags: N-terminal GST; dsDNA, one strand shown. The essentials: as §1

Another experiment addresses T7, ETV3 (Homo sapiens, UniProt P41162-2 1-143).
T7 sequence: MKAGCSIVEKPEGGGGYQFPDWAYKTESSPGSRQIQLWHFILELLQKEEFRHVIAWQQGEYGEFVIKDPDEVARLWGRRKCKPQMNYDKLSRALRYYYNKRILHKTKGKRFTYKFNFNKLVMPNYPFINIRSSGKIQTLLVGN
To be noted: protein: recombinant; tags: N-terminal GST; dsDNA, one strand shown. In a few lines: as §1

In a further experiment the target is T8, ERG (Homo sapiens, UniProt P11308 1-479).
T8 sequence: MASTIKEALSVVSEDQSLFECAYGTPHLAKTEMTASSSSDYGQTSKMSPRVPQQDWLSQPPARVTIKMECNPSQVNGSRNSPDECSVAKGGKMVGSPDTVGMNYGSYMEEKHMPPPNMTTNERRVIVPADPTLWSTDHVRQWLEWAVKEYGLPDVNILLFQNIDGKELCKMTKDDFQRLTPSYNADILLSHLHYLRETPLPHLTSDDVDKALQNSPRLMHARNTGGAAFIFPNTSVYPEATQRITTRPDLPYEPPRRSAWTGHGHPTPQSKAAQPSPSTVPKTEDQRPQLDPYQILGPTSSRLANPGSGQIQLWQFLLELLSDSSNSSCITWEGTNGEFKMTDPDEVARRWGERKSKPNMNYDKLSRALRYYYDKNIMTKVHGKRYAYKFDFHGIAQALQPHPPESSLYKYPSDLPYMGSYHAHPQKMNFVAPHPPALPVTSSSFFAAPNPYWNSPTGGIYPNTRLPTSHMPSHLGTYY
Conditions: protein: recombinant; tags: N-terminal GST; dsDNA, one strand shown. In a few lines: as §1

For the next experiment, the target named is T9, ETV2 (Homo sapiens, UniProt O00321 1-342).
T9 sequence: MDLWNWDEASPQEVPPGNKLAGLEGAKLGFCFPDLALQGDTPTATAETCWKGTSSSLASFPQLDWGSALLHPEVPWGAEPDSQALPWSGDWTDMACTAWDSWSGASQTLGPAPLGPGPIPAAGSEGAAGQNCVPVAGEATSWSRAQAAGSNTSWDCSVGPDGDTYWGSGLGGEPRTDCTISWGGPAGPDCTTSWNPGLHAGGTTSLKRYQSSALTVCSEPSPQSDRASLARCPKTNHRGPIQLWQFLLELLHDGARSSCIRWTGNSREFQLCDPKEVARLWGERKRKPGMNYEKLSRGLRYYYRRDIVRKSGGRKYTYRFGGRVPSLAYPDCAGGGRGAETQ
Conditions: protein: recombinant; tags: N-terminal GST; dsDNA, one strand shown. In a few lines:
as §1

The target in another experiment is CRX (Homo sapiens, UniProt O43186 1-299). Conditions: protein: recombinant; tags: N-terminal GST; dsDNA, one strand shown. The essentials:
as §1

The next experiment addresses T10, ETV3L (Homo sapiens, UniProt Q6ZN32 1-361).
T10 sequence: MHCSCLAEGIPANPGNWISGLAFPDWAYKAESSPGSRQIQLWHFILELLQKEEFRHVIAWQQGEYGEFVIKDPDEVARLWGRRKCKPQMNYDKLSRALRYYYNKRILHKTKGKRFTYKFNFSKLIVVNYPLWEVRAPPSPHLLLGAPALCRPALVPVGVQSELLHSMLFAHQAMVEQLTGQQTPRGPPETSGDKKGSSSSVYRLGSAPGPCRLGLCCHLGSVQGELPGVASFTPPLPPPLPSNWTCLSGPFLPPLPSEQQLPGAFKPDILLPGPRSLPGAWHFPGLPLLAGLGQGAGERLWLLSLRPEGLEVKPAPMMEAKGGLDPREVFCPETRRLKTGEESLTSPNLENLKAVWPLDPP
Conditions: protein: recombinant; tags: N-terminal GST; dsDNA, one strand shown. The essentials: as §1

Another experiment addresses T11, ELF5 (Homo sapiens, UniProt Q9UKW6-2 1-255).
T11 sequence: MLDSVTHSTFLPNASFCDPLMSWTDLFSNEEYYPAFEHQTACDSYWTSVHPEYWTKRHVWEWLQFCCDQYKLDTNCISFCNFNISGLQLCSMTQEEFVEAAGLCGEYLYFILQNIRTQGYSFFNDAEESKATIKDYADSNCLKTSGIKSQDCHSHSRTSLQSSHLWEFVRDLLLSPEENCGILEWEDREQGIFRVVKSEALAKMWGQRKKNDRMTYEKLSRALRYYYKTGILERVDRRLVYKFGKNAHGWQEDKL
Conditions: protein: recombinant; tags: N-terminal GST; dsDNA, one strand shown. In a few lines: as §1

Another experiment deals with ETV6 (Homo sapiens, UniProt P41212 1-452). Conditions: protein: recombinant; tags: N-terminal GST; dsDNA, one strand shown. The essentials:
as §1

Chain of HSF1 (Q00613 whole entry): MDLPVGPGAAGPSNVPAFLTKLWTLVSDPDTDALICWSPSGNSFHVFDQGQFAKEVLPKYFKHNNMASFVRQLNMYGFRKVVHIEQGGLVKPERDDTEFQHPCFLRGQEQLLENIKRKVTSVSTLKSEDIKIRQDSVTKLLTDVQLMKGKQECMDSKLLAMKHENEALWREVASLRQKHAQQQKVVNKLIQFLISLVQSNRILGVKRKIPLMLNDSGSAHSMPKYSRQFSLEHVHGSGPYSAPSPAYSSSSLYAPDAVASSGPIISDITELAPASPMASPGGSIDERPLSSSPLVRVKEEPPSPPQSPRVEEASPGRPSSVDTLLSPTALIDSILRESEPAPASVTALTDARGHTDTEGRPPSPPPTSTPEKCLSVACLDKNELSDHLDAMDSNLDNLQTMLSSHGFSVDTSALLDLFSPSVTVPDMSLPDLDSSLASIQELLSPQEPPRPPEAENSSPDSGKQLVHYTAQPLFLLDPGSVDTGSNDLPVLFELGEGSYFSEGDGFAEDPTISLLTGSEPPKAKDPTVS
Chain of SPIB (Q01892 whole entry): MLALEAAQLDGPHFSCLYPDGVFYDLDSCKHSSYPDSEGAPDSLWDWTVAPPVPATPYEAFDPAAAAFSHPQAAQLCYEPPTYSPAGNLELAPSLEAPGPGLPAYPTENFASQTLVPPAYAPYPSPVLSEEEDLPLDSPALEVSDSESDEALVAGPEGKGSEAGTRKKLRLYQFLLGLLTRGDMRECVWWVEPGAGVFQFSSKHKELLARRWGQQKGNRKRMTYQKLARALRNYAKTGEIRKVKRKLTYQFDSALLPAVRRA
Chain of CRX (O43186 whole entry): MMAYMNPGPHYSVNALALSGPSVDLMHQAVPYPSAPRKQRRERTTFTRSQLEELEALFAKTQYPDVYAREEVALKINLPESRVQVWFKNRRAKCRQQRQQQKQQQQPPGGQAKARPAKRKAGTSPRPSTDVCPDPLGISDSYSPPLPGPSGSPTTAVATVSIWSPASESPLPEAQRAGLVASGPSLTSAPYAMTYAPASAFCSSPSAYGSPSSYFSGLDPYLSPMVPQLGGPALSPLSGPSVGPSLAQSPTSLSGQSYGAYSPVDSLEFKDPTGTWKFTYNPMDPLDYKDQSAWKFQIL
Chain of ETV1 (P50549 whole entry): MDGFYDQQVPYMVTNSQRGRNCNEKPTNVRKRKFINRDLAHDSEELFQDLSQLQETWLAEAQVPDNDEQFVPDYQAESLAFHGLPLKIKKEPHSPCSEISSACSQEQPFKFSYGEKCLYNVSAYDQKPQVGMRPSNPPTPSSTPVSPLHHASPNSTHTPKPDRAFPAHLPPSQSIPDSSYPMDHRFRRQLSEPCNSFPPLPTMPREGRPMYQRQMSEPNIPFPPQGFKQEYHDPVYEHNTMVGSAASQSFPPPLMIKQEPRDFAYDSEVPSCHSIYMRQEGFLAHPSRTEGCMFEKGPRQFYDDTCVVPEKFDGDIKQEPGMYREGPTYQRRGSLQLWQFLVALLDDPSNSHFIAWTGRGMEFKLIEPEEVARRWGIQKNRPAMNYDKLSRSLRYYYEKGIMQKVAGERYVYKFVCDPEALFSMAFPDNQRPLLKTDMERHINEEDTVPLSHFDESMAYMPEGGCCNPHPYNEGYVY
Chain of ETV6 (P41212 whole entry): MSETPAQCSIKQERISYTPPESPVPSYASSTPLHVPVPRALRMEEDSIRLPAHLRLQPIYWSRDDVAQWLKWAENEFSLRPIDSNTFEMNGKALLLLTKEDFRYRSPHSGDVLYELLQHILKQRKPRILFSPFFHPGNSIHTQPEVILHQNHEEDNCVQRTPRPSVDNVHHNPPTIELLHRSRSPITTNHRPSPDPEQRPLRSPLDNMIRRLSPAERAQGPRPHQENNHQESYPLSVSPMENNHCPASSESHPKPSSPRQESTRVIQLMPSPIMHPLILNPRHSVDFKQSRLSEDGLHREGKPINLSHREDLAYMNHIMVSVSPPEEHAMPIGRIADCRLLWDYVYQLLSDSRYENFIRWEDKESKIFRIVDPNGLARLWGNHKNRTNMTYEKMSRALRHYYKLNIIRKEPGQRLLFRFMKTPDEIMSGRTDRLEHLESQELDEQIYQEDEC
Chain of ELF1 (P32519 whole entry): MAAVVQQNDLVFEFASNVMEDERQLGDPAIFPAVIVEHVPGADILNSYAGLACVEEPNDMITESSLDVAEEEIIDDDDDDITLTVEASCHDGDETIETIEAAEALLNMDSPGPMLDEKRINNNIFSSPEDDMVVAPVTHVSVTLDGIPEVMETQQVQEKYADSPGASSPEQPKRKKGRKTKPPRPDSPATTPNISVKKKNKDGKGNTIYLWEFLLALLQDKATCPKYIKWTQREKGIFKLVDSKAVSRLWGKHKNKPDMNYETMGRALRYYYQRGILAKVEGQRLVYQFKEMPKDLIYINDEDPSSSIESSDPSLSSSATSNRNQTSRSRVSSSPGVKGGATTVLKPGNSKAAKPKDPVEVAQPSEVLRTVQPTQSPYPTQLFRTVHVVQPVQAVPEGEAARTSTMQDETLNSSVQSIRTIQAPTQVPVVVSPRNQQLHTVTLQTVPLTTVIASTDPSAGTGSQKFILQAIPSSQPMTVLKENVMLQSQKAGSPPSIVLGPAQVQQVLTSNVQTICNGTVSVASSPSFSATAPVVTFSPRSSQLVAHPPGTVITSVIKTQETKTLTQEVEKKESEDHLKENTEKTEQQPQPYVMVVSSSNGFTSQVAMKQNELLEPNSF

For the sequence CCCTAG, the binding signal in the experiment with ELK1 is 1.04 fold enrichment (6-mer frequency, TF over GST control); in the experiment with ELF1, 1.06 fold enrichment (6-mer frequency, TF over GST control); in the experiment with SPI1, 1 fold enrichment (6-mer frequency, TF over GST control); with SPIB it was 1.05 fold enrichment (6-mer frequency, TF over GST control); with HSF1 it was 1.15 fold enrichment (6-mer frequency, TF over GST control); with SPIC it was 1.18 fold enrichment (6-mer frequency, TF over GST control). Also, the binding signal was 1.01 fold enrichment (6-mer frequency, TF over GST control) in the experiment with ELK4; 1.13 fold enrichment (6-mer frequency, TF over GST control) with ELF3; 1.01 fold enrichment (6-mer frequency, TF over GST control) in the experiment with ETV1; 1.04 fold enrichment (6-mer frequency, TF over GST control) in the experiment with ERF; 1.03 fold enrichment (6-mer frequency, TF over GST control) with ETS2; 1.04 fold enrichment (6-mer frequency, TF over GST control) with ETV3.
Take AGTATA: the binding signal in the experiment with ELK1 is 1.05 fold enrichment (6-mer frequency, TF over GST control); with ERG, 1 fold enrichment (6-mer frequency, TF over GST control); with SPI1 it was 1.04 fold enrichment (6-mer frequency, TF over GST control); in the experiment with HSF1 it was 1.01 fold enrichment (6-mer frequency, TF over GST control); with SPIC it was 1.07 fold enrichment (6-mer frequency, TF over GST control); with ELK4, 1.03 fold enrichment (6-mer frequency, TF over GST control). Moreover, the binding signal was 1.06 fold enrichment (6-mer frequency, TF over GST control) with ETV2; 1.07 fold enrichment (6-mer frequency, TF over GST control) with CRX; 1.01 fold enrichment (6-mer frequency, TF over GST control) with ERF; 1.02 fold enrichment (6-mer frequency, TF over GST control) with ETV3L; 1.03 fold enrichment (6-mer frequency, TF over GST control) with ELF5; 1 fold enrichment (6-mer frequency, TF over GST control) in the experiment with ETV3. Besides, the binding signal in the experiment with ETV6 is 1.06 fold enrichment (6-mer frequency, TF over GST control).
